Source: PubChem BioAssay
SW480 rerep – induces DNA re-replication in SW480 colon adenocarcinoma cells; SW480 DNA re-replication, Hoechst DNA content imaging, 48 h; Potency, µM (highest dose often 46.1 µM), without a hit: top-dose re-replication activation, usual class: activators; hit rate 1.8% among 340,000; AID 624297; note: potency is the fitted concentration of half-maximal effect; % of control where 0% means no effect; nearly all actives have a fitted effect of over 55% in size
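Per well, 250 cells were exposed to pinned compound for 48 hr. Nuclear DNA was visualised with Hoechst (40 min, 37 C) and total object intensity recorded by fluorescence scanning.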
BCR signal inh – chronic active BCR signaling inhibition | ABC-DLBCL IkBa-CBG/CBR reporter, luminescence ratio, 4 h | Potency, µM (series often up to 46.1 µM), inactives show top-dose activity change, negative = inhibition, actives largely listed as inhibitors | hit rate 0.05% among 340,000 | AID 493014; active = well fitted inhibition curve with a large enough effect in the signal ratio, with a control signal flat, not every such curve was filed as active; inconclusive = small, poorly fitted or top-dose-only effect, or effect the other way, or a change in a side signal; the % refers to the signal ratio;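 note: potency is the fitted concentration of half-maximal effect; plate controls were basal doxycycline-induced cells for no effect and cells given 10 µM MG132 for full effect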
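Doxycycline induced both beetle luciferases in TMD8 lymphoma cells; IKK-driven degradation limits the IkappaBalpha-fused green signal, while red luminescence normalises for cell number and nonspecific effects. Compounds tested up to 46 uM, 4 hrs.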
MCF10A rereplic – induces DNA re-replication in MCF 10a normal breast cells; Potency, µM (series often up to 46.1 µM), without a hit: top-dose activity, positive = re-replication, usual class: activators; AID 624296; hit rate 2.9% among 350,000; MCF 10A DNA re-replication, Hoechst nuclear intensity, 48 h; note: potency is the fitted concentration of half-maximal effect; % of control where 0% means no effect; nearly all actives have a fitted effect of over 50% in size
RORg inh – inhibitors of mouse ROR gamma transcriptional activity; P51450; Drosophila S2 Gal4-RORgamma UAS-luciferase reporter, 20 h; Potency, µM (highest dose often 53.6 µM), for inactives: at the top dose activity change, negative = inhibition, usual class: inhibitors; hit rate 5.4% among 310,000; note: potency is the fitted concentration of half-maximal effect; % is set by controls: 0 for no effect and ±100 for the full control effect; nearly all actives have a fitted effect of over 60% in size
Target sequence (P51450 whole entry, looked up, the tested form may be a part): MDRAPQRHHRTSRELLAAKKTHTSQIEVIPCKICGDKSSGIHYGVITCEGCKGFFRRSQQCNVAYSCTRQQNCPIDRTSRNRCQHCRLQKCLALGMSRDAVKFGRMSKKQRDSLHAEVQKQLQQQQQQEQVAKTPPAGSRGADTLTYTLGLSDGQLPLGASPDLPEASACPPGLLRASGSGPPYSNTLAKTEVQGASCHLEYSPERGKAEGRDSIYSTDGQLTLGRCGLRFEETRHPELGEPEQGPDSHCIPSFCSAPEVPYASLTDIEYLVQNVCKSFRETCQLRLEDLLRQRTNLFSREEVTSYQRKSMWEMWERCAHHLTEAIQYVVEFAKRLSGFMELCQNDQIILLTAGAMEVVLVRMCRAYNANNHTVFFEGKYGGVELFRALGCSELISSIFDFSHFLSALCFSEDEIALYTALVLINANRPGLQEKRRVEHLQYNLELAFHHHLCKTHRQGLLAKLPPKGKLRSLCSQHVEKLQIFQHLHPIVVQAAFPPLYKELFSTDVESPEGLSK
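Schneider cells (Drosophila), stable Gal4 DBD–ROR gamma + UAS-luc; 1 hr cmpd preincubation; Cu2+ induction 700 uM final; 20 hr ambient; luminescence.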
Gal4-VP16 FLuc – inhibits Gal4-VP16 luciferase reporter, ROR gamma counter-screen | AID 2546 | Drosophila S2 Gal4-VP16 UAS-luciferase, luminescence, 20 h | Potency, µM (series often up to 53.6 µM), without a hit: at the top dose activity, negative = inhibition, most hits filed as inhibitors | hit rate 3.5% among 310,000;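 note: Gal4-VP16 expression switched on by copper sulfate through the metallothionein promoter; potency is the fitted concentration of half-maximal effect; % is set by controls: 0 for no effect and ±100 for the full control effect; nearly all actives have a fitted effect of over 50% in size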
Giardia kill – kills Giardia lamblia. Giardia lamblia trophozoite viability. activity change, % at 7.66 µM, hits read low. hit rate 0.15% among 340,000. AID 540267; in the data active = activity change below about -80%; inconclusive = between about -30% and that limit;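 note: parasites exposed to compound for two days anaerobically before the ATP read; % is set by controls: 0 for no effect and ±100 for the full control effect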
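Each well holds 100 Giardia trophozoites and compound. After two days (48 hrs) at 37 deg C in anaerobic conditions, ATP is quantified by luminescence.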
Active calls of the source: *; ? = inconclusive; nt = not tested or not shown; ! = not confirmed by another sample; [ ] = dose if it differs, or a comment. Most compounds without a hit are left out; they make up all but 8.3% or so of the library. Unless noted, calls come from the whole dose curve; as a rule, active = well fitted curve in the direction sought with a large enough effect; inconclusive = small, poorly fitted or top-dose-only effect, or another doubt; inactive = no such curve, though single readings can be large; an effect the other way counts as inactive or inconclusive.

SMILES	SW480 rerep	BCR signal inh	MCF10A rereplic	RORg inh	Gal4-VP16 FLuc	Giardia kill
Cc1ccccc1NC(=O)COC(=O)c1cc(=O)c2ccccc2o1	nt	0.6%	nt	-13.0%	-3.8%	nt
CC1CC/C(=C\c2ccc3c(c2)OCO3)C(=O)/C1=C/c1ccc2c(c1)OCO2 (centres undefined)	?	-2.5%	7.31µM*	2.1%	1.0%	-7.8
O=C(c1ccco1)N1N=C(c2ccc(Br)cc2)CC1(O)C(F)(F)F (centres undefined)	-9.8%	0.2%	?	7.08µM*	?	-22.9
COc1ccc(-n2cc(-c3ccc(OC)c(OC)c3)[nH]c2=S)cc1	?	-21.9%	-0.8%	2µM*	10µM*	-8.1
CCn1c(CN(C)c2ccccc2)nc2ccccc21	-6.4%	0.2%	?	10µM*	22.4µM*	2.9
CNC(=O)/C(C#N)=C/c1c(N2CCN(c3ccc(OC)cc3)CC2)nc2c(C)cccn2c1=O	-1.2%	-0.9%	20.6µM*	21.1%	0.5%	23.3
Cc1cccc(C)c1OCC(=O)N1CCc2ccccc2C1	-32.8%	5.1%	3.1%	-7.9%	1.6%	-14.2
COc1cccc(NC(=S)NCCc2ccccn2)c1	?	-8.7%	0.7%	?	17.8µM*	-6.8
S=C(NCCc1ccccn1)Nc1ccc(Cl)c(Cl)c1	-0.8%	2.8%	?	5.62µM*	7.08µM*	12.9
CCN(CC)c1ccc(NC(=O)c2ccccc2F)cc1	18.4µM*	?	?	-11.8%	-29.7%	-2.9
CC(C)(C)c1nnc(SCC(=O)c2ccccc2)n(N)c1=O	-701.0%	0.9%	2.1%	?	?	-8.6
COc1cc(C2C(C#N)=C(N)N(Nc3ccccc3)C3=C2C(=O)CC(C)(C)C3)ccc1OCc1ccccc1 (centres undefined)	25.9µM*	?	?	?	-15.4%	-2.9
CC[C@H](C)[C@H](NC(=O)[C@H](CO)NC(=O)[C@@H](NC(=O)[C@H](CO)NC(=O)[C@@H](NC(=O)[C@H](CC(N)=O)NC(=O)[C@H](Cc1ccccc1)NC(=O)[C@H](CO)NC(=O)[C@H](CS)NC(=O)[C@H](CC(N)=O)NC(=O)[C@H](CCCCN)NC(=O)[C@@H](NC(=O)[C@H](CCC(=O)O)NC(=O)CN)[C@@H](C)CC)[C@@H](C)CC)[C@@H](C)O)C(=O)N[C@@H](CCCN=C(N)N)C(=O)O	nt	nt	nt	-5.7%	-1.5%	nt
COc1ccc(C(=O)NNC(=O)OC(C)(C)C)cc1	-3.2%	5.4%	0.8%	6.9%	11.8%	-12.9
N#C/C(=C\c1c(Cl)cccc1Cl)c1nc2ccccc2o1	29.5%	-10.1%	?	?	-27.5%	-1.1
COc1ccccc1N1CCN(c2ccnc3cc(Cl)ccc23)CC1	8.2µM*	20µM*	2.59µM*	13.2%	7.9%	21.1
Cc1ccc(S(=O)(=O)N(C)CC(=O)NNC(=O)CCNS(=O)(=O)c2cccc(C)c2)cc1	-10.5%	-0.3%	-0.9%	nt	nt	-7.4
CCC(CO)Oc1cc(NCc2ccc(C)c(C)c2)c2ncn(C(C)C)c2c1 (centres undefined)	5.17µM*	-5.4%	14.6µM*	nt	nt	-13.7
S=C(NCc1ccccc1Cl)Nc1ccccc1Cl	8.6%	?	-6.9%	0.562µM*	2.82µM*	14.8
Cc1cc(C)cc(NC(=O)C(=O)NCCCN2CCCC2=O)c1	-1.9%	-13.6%	?	nt	nt	8.1
O=C(NCCCN1CCOCC1)c1ccc2c(=O)n(Cc3ccc(Cl)cc3)c(=S)[nH]c2c1	?	8.1%	?	11.2µM*	?	11.8
COc1ccc(NC(=S)NC(=O)c2cc3ccccc3o2)c(OC)c1	-2.2%	-5.9%	14.0%	8.91µM*	-24.2%	7.2
CCN(CC)CCN1C(=O)/C(=C\c2ccc(Cl)c([N+](=O)[O-])c2)SC1=Nc1ccc(OC)cc1	3.66µM*	?	?	?	?	1.9
Cn1c(=O)c(C(=O)NNC(=O)c2cccc(Cl)c2)c(O)c2ccccc21	9.2µM*	?	7.31µM*	14.1µM*	17.8µM*	5.4
C=CCC1(CC=C)CCCN1C(=O)c1cc(COc2ccc(C)nc2)on1	-20.1%	3.8%	26.1%	?	8.91µM*	-8.1
SMILES	SW480 rerep	BCR signal inh	MCF10A rereplic	RORg inh	Gal4-VP16 FLuc	Giardia kill
COc1ccccc1/C=C/C(=O)NCc1cccnc1	-13.5%	?	1.9%	18.6%	-6.2%	16.4
CCOc1ccc(N2C(=O)CC(/C=C3/N(C)c4ccccc4C3(C)C)C2=O)cc1 (centres undefined)	5.1%	nt	0.3%	6.1%	1.5%	2.7
O=C(c1ccco1)N1CCN(C(=S)Nc2ccc(F)c(Cl)c2)CC1	20.4%	0.1%	0.7%	0.2%	-0.1%	-18.3
Cc1ccc(NCc2n[nH]c(=S)n2-c2ccccc2)cc1	4.4%	-0.7%	1.5%	8.91µM*	-4.8%	17.1
Nc1ccc(-c2nc3ccc(C(=O)O)cc3s2)cc1	0.4%	?	?	0.562µM*	0.631µM*	?
O=C(NNC1=NCCCCC1)c1cccc([N+](=O)[O-])c1	-12.8%	4.7%	20.0%	-3.7%	-11.9%	2.5
C/C=C(\C)CN1CCC(Oc2cccc(C(=O)NCc3ccccn3)c2)CC1	-7.0%	1.7%	14.2%	-30.3%	-5.6%	-2.0
CC(=O)c1ccc(Nc2cc(C)nc3c(C)cccc23)cc1	1.16µM*	?	23.1µM*	?	?	-1.8
CCOC(=O)c1c(NC(=O)OC)sc2c1CCC2	-12.3%	-1.6%	-6.0%	-0.6%	1.7%	51.1
CCC1CN(C(=O)N2CCC(C(=O)NCCc3ccccc3)CC2)c2ccccc2O1 (centres undefined)	-13.5%	2.5%	1.5%	1.5%	0.1%	-6.2
CC(=O)c1c(C)[nH]c(C(=O)NCCc2ccc(Cl)cc2)c1C	-15.0%	3.5%	3.66µM*	31.9%	-1.9%	-4.9
CCCCc1ccc(NC(=O)CSC2=C(C#N)C(c3ccco3)C3=C(CCCC3=O)N2)cc1 (centres undefined)	20.6µM*	-3.3%	3.98µM*	-3.0%	-8.4%	-21.3
Cc1cc(C)n(-c2nc3ccccc3c(=O)n2OCC(=O)N(C)C)n1	-1.1%	5.0%	-3.0%	19.7%	-9.6%	-2.8
COc1cc2nc(N(CCCN(C)C)C(=O)c3ccc(S(=O)(=O)N4CCc5ccccc5C4)cc3)sc2cc1OC	?	0.7%	9.0%	nt	nt	-11.0
CCCn1nnnc1NCc1ccccc1OCc1ccc(F)cc1	?	-6.6%	23.1µM*	-14.9%	16.9%	4.8
CC1CCc2sc(C(=O)NNC(=S)NC3CC3)cc2C1 (centres undefined)	-7.0%	?	0.7%	?	-18.3%	-4.7
CC(C)NC(=O)c1onc(CSc2cccc3ccccc23)c1C(=O)O	-2.6%	15.5%	-2.3%	17.8µM*	?	-22.4
C[C@@H]1COC(=O)[C@@H](Cc2ccc(F)cc2)C/C=C\C[C@@H](CC(=O)NCCO)C(=O)N1	0.2%	-0.6%	-26.6%	nt	nt	6.8
S=C(Nc1ccccc1Cl)Nc1ccc(Cl)cc1Cl	-14.6%	-7.8%	9.8%	-35.2%	1.2%	35.3
Cn1c(=N)n(CC(=O)c2ccc(F)cc2)c2ccccc21	-2.8%	?	-2.1%	8.91µM*	11.2µM*	-2.2
C=CCN1C(=O)C(Cc2ccc(SC(F)F)cc2)SC1=Nc1ccc(C(=O)O)cc1 (centres undefined)	4.2%	6.7%	-4.3%	?	-4.1%	-14.7
O=C(COC(=O)c1cc(-c2ccc(F)cc2)nc2ccccc12)NCC1CCCO1 (centres undefined)	-9.3%	?	-2.2%	2.9%	-4.1%	-6.4
